# Source: PubChem BioAssay (National Center for Advancing Translational Sciences (NCATS))
# HT1080 IDH1KD tx = toxicity to HT-1080 IDH1 knockdown cells (counter line); actives 2% (n = 360,000); Potency, µM (titrated, usually from 46.1 µM), for inactives: at the highest dose activity, negative = toxicity, most hits filed as cytotoxic; HT-1080 IDH1 knockdown viability, ATP luminescence, 48 h;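 note: potency is the fitted concentration of half-maximal effect; 0% = DMSO wells and -100% = cell-free medium wells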
#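 Cytotoxicity counter-line: IDH1KD HT-1080, 48 h, CellTiter-Glo. Curves classed by r2, magnitude and activity.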
# TGFb inhibitor = TGF-b pathway inhibition; HepG2 CAGA-GFP TGF-b/SMAD3 reporter, GFP fluorescence, 18 h; TGF-beta stimulated, 500 pg/mL final; Potency, µM (titrated, usually from 46.1 µM), without a hit: at the top dose activity, negative = inhibition, actives largely listed as inhibitors; actives 1.2% (n = 410,000); AID 588855; note: potency is the fitted concentration of half-maximal effect; % is set by controls: 0 for no effect and ±100 for the full control effect; nearly all actives have a fitted effect of over 65% in size
#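 Cell-based qHTS in HEPG2 carrying a CAGA-GFP Smad reporter; compounds added before 500 pg/mL final TGF-beta, 18 h incubation at 37 degrees C, GFP fluorescence quantified per cell by imaging cytometry.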
# HepG2 tox = counter-screen for TGF-b inhibitors: cytotoxicity in HepG2 cells | HepG2 CAGA-GFP viability, ATP luminescence, 18 h | Potency, µM (highest dose often 46.1 µM), for inactives: at the highest dose activity change, negative = cytotoxicity, most hits filed as cytotoxic | AID 588856 | actives 0.76% (n = 410,000); note: potency is the fitted concentration of half-maximal effect
#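 HepG2 CAGA-GFP cells (1000/well, DMEM with 1% FBS) received compound, then TGF-beta at 500 pg/mL final, and were incubated 18 hours at 37 degrees C. Viability was read by CellTiter-Glo luminescence. Media-only wells were set as complete cell-killing and DMSO as no toxicity.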
# HT1080NT lethal = kills 2HG-producing HT-1080-NT fibrosarcoma cells | HT-1080-NT fibrosarcoma viability, CellTiter-Glo ATP luminescence, 48 h | Potency, µM (titrated, usually from 46.1 µM), for the others: at the highest dose activity, negative = less viability, most hits filed as cytotoxic | actives 1.6% (n = 360,000) | AID 686970;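 note: NT is the 2HG producing partner of a matched IDH1 knockdown line; potency is the fitted concentration of half-maximal effect; 0% = DMSO-treated cells and -100% = media-only wells without cells; nearly all actives have a fitted effect of over 55% in size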
#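 Luminescent CellTiter-Glo readout after 48 hours of compound exposure at 37 degrees C defined viability of HT-1080-NT cells. Activity was normalized to DMSO wells and cell-free media wells; concentration-response curves were fitted and assigned curve classes.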
# IL1B secr inh = inflammasome signaling inhibition, IL-1 beta readout | THP-1 LPS/ATP IL-1B secretion, AlphaLISA, 16 h; stronger effect = lower value | activity change, % at 57.5 µM | actives 4.7% (n = 360,000); in the data active = activity change below about -50%; inconclusive = mostly about -30% to -49%; note: % is set by controls: 0 for no effect and ±100 for the full control effect
#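 Secreted IL-1B measured by AlphaLISA bead assay after 16 h compound exposure of THP-1 cells; compounds (final up to 57.5 uM) added 1 h before LPS (250 ng/mL) and ATP (1.25 mM) stimulation; lower signal means less secretion.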
# Giardia kill = kills Giardia lamblia; Giardia lamblia trophozoite viability; activity change, % at 7.66 µM, hits read low; actives 0.15% (n = 340,000); AID 540267; in the data active = activity change below about -80%; inconclusive = between about -30% and that limit;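 note: parasites exposed to compound for two days anaerobically before the ATP read; % is set by controls: 0 for no effect and ±100 for the full control effect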
#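 Each well holds 100 Giardia trophozoites and compound. After two days (48 hrs) at 37 deg C in anaerobic conditions, ATP is quantified by luminescence.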
# Numbers without * were called inactive; ? = inconclusive; · = no result shown; [ ] = another dose, or the depositor's remark. Only some compounds are listed: those with a hit (about 6.5% of all), similar ones and a draw of the others. Unless noted, calls come from the whole dose curve; as a rule, active = well fitted curve in the direction sought with a large enough effect; inconclusive = small, poorly fitted or top-dose-only effect, or another doubt; inactive = no such curve, though single readings can be large; an effect the other way counts as inactive or inconclusive.
SMILES,HT1080 IDH1KD tx,TGFb inhibitor,HepG2 tox,HT1080NT lethal,IL1B secr inh,Giardia kill
COc1cc(C2c3cc4c(cc3OC(N3CCOCC3)C2C)OCO4)cc(OC)c1OC(C)=O (stereo unspecified),?,-11%,-1%,?,21,-4
CCn1c(C(=O)OC)cc2c1ccn2-c1ccc(F)cc1,?,11%,13µM*,5%,-21,-5
Cc1ccc(C(=O)N2CCCN(c3nc4cc5c(cc4cc3C#N)OCO5)CC2)cc1,21µM*,-21%,-3%,?,18,-6
O=C(Nc1nc(-c2nc3ccccc3s2)cs1)c1ccco1,14%,3%,-13%,26%,-9,?
Cc1ccccc1NC(=O)CC1(c2ccc(N(C)C)cc2)C(=O)c2ccccc2C1=O,0%,1%,-27%,-6%,-30,-4
COCCN(C(=O)CN1CCc2ccccc2C1)c1c(N)n(Cc2ccccc2)c(=O)[nH]c1=O,0%,-4%,-2%,-5%,9,3
Cc1cc(C(=O)Nc2ccc(S(=O)(=O)Nc3onc(C)c3C)cc2)c(C)o1,5%,1%,-4%,4%,29,-10
C/C(=N\NC(=O)c1ccccc1F)c1ccc2c(c1)Nc1ccccc1S2,?,?,-29%,-28%,?,2
Cc1ccc(OC/C(=N\O)C(C)(C)C)c([N+](=O)[O-])c1,-20%,-10%,12%,-4%,-82*,?
Cc1cc(=O)c(C(=O)Nc2cccc(N3CCCC3=O)c2)nn1-c1ccccc1Cl,-4%,15%,-34%,-9%,5,14
O=C(CCN1CCOCC1)c1ccc(N2CCCCC2)cc1,-2%,14µM*,-99%,-29%,-73*,-27
CC(O)[C@H]1CN=C(N)N1CC1CCCCC1 (stereo partly specified),0%,14%,27%,3%,28,-13
COCCNc1nc(NCc2ccc(NC(C)=O)cc2)c2sc(-c3ccccc3)cc2n1,?,?,-105%,9.2µM*,0,·
O=C(COc1ccccc1)N1CCCC1,18%,4%,22%,17%,14,7
CCc1ccc(N(C(=O)c2snc(C(N)=O)c2N)C(C(=O)NC2CCCC2)c2ccco2)cc1 (stereo unspecified),?,?,-18%,?,-64*,-14
CC(=O)N1CCN(C(=O)CCc2nc3ccccc3c(=O)[nH]2)CC1,9%,-16%,3%,-2%,9,-6
COC(=O)C1CCN(c2ccc([N+](=O)[O-])cc2)CC1,3%,4%,-2%,1%,15,8
CC(C)C[C@H]1CNC(=S)N1C[C@H]1CCCN1C[C@H](Cc1ccccc1)N1C[C@H](Cc2ccc(O)cc2)N(CC2CCCCC2)C1=S,16µM*,11µM*,-38%,15µM*,?,·
CC(=O)n1cc([C@@H]2C=C(C(=O)N3CCN(Cc4ccc5c(c4)OCO5)CC3)O[C@H](OCCCCO)C2)c2ccccc21,-11%,-26%,-7%,-11%,-52*,-26
COc1ccc2c(c1)CC=C1C2CCC2(C)C(=O)C(=NO)CC12 (stereo unspecified),-1%,-17%,-35%,-11%,-88*,-4
COc1ccc(Cl)cc1NC(=O)CN1CCC(n2nnc3cc(C)ccc32)CC1,?,-11%,-21%,-16%,9,-10
NC1=CC(=O)C(=O)c2ccccc21,-20%,?,-99%,-16%,?,-1
O=C(COc1ccccc1Cl)NC(=S)N1CCc2ccccc21,?,-21%,-13%,11µM*,36,1
O=c1c2ccccc2c2ccccc2c(=O)n1Cc1ccc2c(c1)OCO2,-4%,24%,-13%,-3%,0,·
Nc1c(C(=O)NCc2ccc3c(c2)OCO3)c2nc3ccccc3nc2n1CCCN1CCOCC1,7%[9.24 µM],?,11µM*,?,-98*,-7
